Measurements taken from PubChem BioAssay (NCI).
This is part of a sample that, as a whole, favours compounds with a hit. Of some 83,000 tested, about 20% had one in any assay.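 48-hour exposure, single concentration, 96-well plates; percent growth endpoint where 0 means no net growth. Active: below 10.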 Values without a mark were called inactive. Calls of active or inactive are those of the source.

Key:
Test in all cases: NCI-60 one-dose screen, 48 h (100 = growth as untreated, 0 = no growth, -100 = all killed)
Conditions in all cases: 10 µM unless noted
[1] = tested on: HCT-15 colon
[2] = tested on: HT29 colon
[3] = tested on: SNB-75 CNS
[4] = tested on: SNB-19 CNS
[5] = tested on: U251 CNS
[6] = tested on: PC-3 prostate
[7] = tested on: SK-MEL-5 melanoma
[8] = tested on: UACC-62 melanoma
[9] = tested on: LOX IMVI melanoma
[10] = tested on: SK-MEL-28 melanoma

SMILES | growth [1] | growth [2] | growth [3] | growth [4] | growth [5] | growth [6] | growth [7] | growth [8] | growth [9] | growth [10]
CCc1cccc2c3c(sc12)C(c1ccc(F)cc1)C(C#N)=C(/N=C/c1ccc(Cl)cc1)O3 (stereo not given) | 12.9% | -18.9% (active) | 34.8% | 27.1% | 14.5% | 21.7% | 32.4% | 23.8% | 30.3% | 61.9%
CCCCCN1C(=O)/C(=c2\sc3n(c2=O)C2C(NN=3)N(CC)C(=O)N2CC)c2cccc(C)c21 (stereo not given) | 19.9% | 37.9% | 20.5% | 53.1% | 61% | 40% | 45.5% | 35.4% | 37.9% | 62.4%
Clc1ccc(CSc2nnc(-c3ccc(Cl)cc3)n2-c2ccccc2)cc1 | 93.3% | 84% | -0.642% (active) | 62% | 81.2% | 71% | 94.3% | 85.8% | 88.6% | 98.8%
C#CCOc1cccc(-c2nc(N)nc(Nc3ccccc3SSc3ccccc3Nc3nc(N)nc(-c4cccc(OCC#C)c4)n3)n2)c1 | 28.6% | 96.9% | 27.7% | -9.77% (active) | -48.9% (active) | 7.33% (active) | 57.3% | 63.9% | -52.8% (active) | 88.9%
CC1=Cc2ccccc2OC12C=Cc1ccccc1O2 (stereo not given) | 96.8% | 98.2% | 81.4% | 91.1% | 102% | 84.9% | 92.4% | 83% | 90.6% | 114%
COc1cc(NC(=O)Nc2cccc(-c3cc(=O)c4c(OC)c(OC)c(OC)cc4o3)c2)cc(OC)c1OC | 32.7% | 46% | -0.583% (active) | 46.9% | 27.5% | 44.8% | 43% | 48.4% | 24.7% | 53.5%
O=C(O)c1ccc(-n2c(=O)n(-c3cccc(C(F)(F)F)c3)c(=O)c3cc(-c4ccc(F)cc4F)ccc32)cc1 | 10.4% | 48.5% | -12.1% (active) | 13.4% | 11.1% | 3.4% (active) | -60.4% (active) | -3.72% (active) | 5.95% (active) | 26.1%
COC(=O)c1cccc(NC2=C(Cl)C(=O)c3nc(C)ccc3C2=O)c1 | 51.6% | 110% | 119% | 92.2% | 106% | 85.4% | 97.9% | 95.4% | 10.2% | 93.6%
Cc1ccc(S(=O)(=O)c2nc(-c3ccc(F)cc3)oc2S(C)(=O)=O)cc1 | 13.4% | 55.1% | 87.2% | 91.4% | 96.1% | 91.8% | 98.4% | 84.4% | -68.8% (active) | 79.8%
Cn1cc(-c2cc3ncnc(Nc4ccc(CC(=O)Nc5nc(C(C)(C)C)cs5)cc4)c3s2)cn1 | 26.6% | 49.9% | 50.9% | 94.5% | 66% | 41.4% | 53% | 40.3% | 26.3% | 68.9%
C#CCOc1cccc(/C(N)=N/C(N)=N/c2nc3ccccc3s2)c1 | 57.4% | 108% | 109% | 95.5% | 84.9% | 69.8% | 95.3% | 92.3% | -1.89% (active) | 115%
N#C/C(=C\c1cccc2c1OCO2)C(=O)Nc1sc2c(c1C#N)CCCC2 | 102% | 124% | 102% | 95.4% | 96.9% | 109% | 101% | 90.8% | 104% | 102%
CCc1cc(O)ccc1Nc1cc(-c2ccc(-n3cccn3)cc2)[nH]n1 | 33.6% | 77.4% | 117% | 69% | 82.5% | 60.9% | 49.2% | 43.2% | 26.1% | 80.8%
Brc1cccc(-c2cc(-c3cnc4c(c3)OCCO4)n[nH]2)c1 | 21.1% | 18.8% | 46.9% | 59.8% | 43.3% | 79.1% | 24.2% | 55.5% | 37.1% | 59%
Fc1ccc(-c2cn3c(-c4c[nH]c5ccc(Br)cc45)csc3n2)cc1 | 77.8% | 97.9% | -7.44% (active) | 52.6% | 47.8% | 73.6% | 95.2% | 65.7% | 13.1% | 87.8%
Brc1cc(-c2cc(-c3ccc4c(c3)OC=CO4)[nH]n2)cs1 | 51% | 90% | 83.5% | 84.1% | 81.3% | 97.3% | 87.5% | 76.9% | 80% | 94.2%
Nc1ccc(Nc2ncnc3sc4c(c23)CCN(Cc2ccccc2)C4)cc1 | 100% | 101% | 88.7% | 97.2% | 102% | 89.1% | 96.6% | 87.8% | 101% | 102%
O=C1c2ccccc2C23C(=C(c4cncnc4)c4ccccc42)CCCN13 (stereo not given) | 104% | 101% | 85.3% | 93.4% | 102% | 88.8% | 98.7% | 88.2% | 76.1% | 101%
Cc1cc2nc(C(Cl)Cl)nc(-c3ccc(S(=O)(=O)N(C)C)cc3)n2n1 | 5.58% (active) | 18% | 55.5% | 58.4% | 39.2% | 67.4% | 80.3% | 68.5% | 17.7% | 59.3%
CCNC(=O)Oc1ccc(/C(=C(/C)c2ccc(Cl)cc2)c2ccc(OCCN3CCCCCC3)cc2)cc1 | -31.6% (active) | -48.4% (active) | 75.6% | 34.2% | 27.5% | 13.4% | 33.1% | 2.74% (active) | -87.8% (active) | -76% (active)
Cc1ccc(-c2cc3nc(C(Cl)Cl)nc(-c4ccc(S(=O)(=O)N(C)C)cc4)n3n2)cc1 | 74.9% | 66.5% | 108% | 89.4% | 83.8% | 91.7% | 91.5% | 88.9% | 45.7% | 99.5%
CN1CCN(c2ccc(Nc3nc(NCCNS(=O)(=O)c4ccc5ccccc5c4)c4sccc4n3)cc2)CC1 | 7.96% (active) | 8.55% (active) | 78% | 90.6% | 13.4% | 76% | 86.1% | 66.5% | -77.3% (active) | 74.4%
CCCCOc1ccc(S(=O)(=O)N2CCN(c3nc(C)cc(N4CCOCC4)n3)CC2)cc1 | 5.32% (active) | -35.5% (active) | 2.51% (active) | 62.6% | 18.8% | 36.4% | 84% | -23.6% (active) | -71.5% (active) | -2.33% (active)
CNc1sc(S(=O)(=O)NC)nc1S(=O)(=O)c1ccc(C)cc1 | 94.2% | 107% | 88.3% | 96% | 95.8% | 96.7% | 98.4% | 91.3% | 96.1% | 102%
